Measurements from PubChem BioAssay (NCATS).
Values joined by “and” are separate entries in the source; they are usually repeats but may differ in a detail not shown here. Identical values can stand only once. Records with an inconclusive call do not appear. Entries that show only a call come without a potency. Some compounds were tested as several samples or in several runs, with calls that do not always agree. Active and inactive are the calls of the source. Unless noted, calls come from the whole dose curve; as a rule, active = well fitted curve in the direction sought with a large enough effect; inconclusive = small, poorly fitted or top-dose-only effect, or another doubt; inactive = no such curve, though single readings can be large; an effect the other way counts as inactive or inconclusive.

How the values were obtained:
[1] = Primary qHTS for inhibitors of La Crosse Virus (LACV) - induced cell death in SH-SY5Y cells (AID 1508616);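 note: top concentration of the series differs between compounds; higher means more rescue of cells from virus-induced death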
Outline: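 SH-SY5Y, 6000 cells/well; cpd via pin tool in DMSO; LACV 0.01 MOI; 6 d 37C 5% CO2; ATPLite, 5 min RT; luminescence normalized to ±virus DMSO controls.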

[2] = molecular target: Calcium and integrin-binding protein 1 (Homo sapiens) (UniProt Q99828); assay: Primary qHTS for Identification of Calcium Integrin Binding Protein 1 (CIB1) Competitor (AID 1508620);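 note: GST tagged CIB1 binding a fluorescein labelled alphaIIb integrin peptide tracer; top concentration of the series differs between compounds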
Outline: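 CIB1-GST (1 uM final) and compound incubated 15 min at room temperature before adding FITC-alphaIIb peptide tracer (100 nM final). Competition for binding read by fluorescence polarization (ex 480, em 540) after another 15 min at room temperature.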

[3] = Primary qHTS for small molecule stabilizers of the endoplasmic reticulum resident proteome: Secreted ER Calcium Modulated Protein (SERCaMP) assay (AID 1508630)
Outline: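 The SH-SY5Y reporter protocol was run at 3 concentrations up to 38.3 uM (primary) or 11 concentrations (follow-up): 16 h compound, 100 nM thapsigargin for 4 h, then extracellular luciferase luminescence.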

[4] = molecular target: Cytochrome P450 2D6 (Homo sapiens) (UniProt P10635); assay: Cytochrome P450 family 2 subfamily D member 6 (CYP2D6) small molecule antagonists: luciferase biochemical (cell-free) qHTS assay (AID 1645840; active = well fitted curve in the direction sought with a large enough effect in the repeat runs; an effect the other way counts as inactive or inconclusive; note: nearly all actives have a fitted effect of over 55% in size; note: potency is the fitted concentration of half-maximal effect)
Outline: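 P450-Glo CYP2D6 system: proluciferin substrate converted by enzyme to luciferin, read by luminescence proportional to activity. Enzyme-substrate mix with compound 10 min at room temperature, then NADPH regeneration 1 h before detection reagent.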

[5] = Primary qHTS for inhibitors of nuclear receptor binding SET domain protein 2 (NSD2) in an isogenic RCH-ACV NSD2 p.E1099K mutant (9B) (AID 1645876); note: nearly all actives have a fitted effect of over 70% in size; note: potency is the fitted concentration of half-maximal effect
[6] = Primary qHTS for inhibitors of nuclear receptor binding SET domain protein 2 (NSD2) in an RCH-ACV wild type WT cells (2C) (AID 1645877); note: nearly all actives have a fitted effect of over 70% in size; note: potency is the fitted concentration of half-maximal effect
[7] = molecular target: Cytochrome P450 2C9 (Homo sapiens) (UniProt P11712); assay: Cytochrome P450 family 2 subfamily C member 9 (CYP2C9) small molecule antagonists: luciferase biochemical (cell-free) qHTS assay (AID 1645842; active = well fitted curve in the direction sought with a large enough effect in the repeat runs; an effect the other way counts as inactive or inconclusive; note: nearly all actives have a fitted effect of over 55% in size; note: potency is the fitted concentration of half-maximal effect)
Outline: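 P450-Glo CYP2C9 system: proluciferin substrate with enzyme in mix containing 0.4% BSA, 10 min at room temperature, then NADPH regeneration solution added and incubated 1 h at 37C. Detection reagent stopped reaction; luminescence read after 20 min as RLU.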

[8] = A High-Content qHTS Against Drug Library for the Identification of Small Molecules that Inhibit DYT1 Early Onset Primary Dystonia-Associated Cell Pathology (AID 1645839; calls by dose curve; note: series mostly up to about 46 µM)
Outline: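 High-content imaging quantified EGFP-TorsinA mislocalization in HEK293-derived cells inducibly expressing DYT1 mutant torsinA, after 48 h exposure to compound given together with tetracycline induction. Cell count served as a toxicity channel alongside %pathology.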

[9] = molecular target: Cytochrome P450 3A4 (Homo sapiens) (UniProt P08684); assay: Cytochrome P450 family 3 subfamily A member 4 (CYP3A4) small molecule antagonists: luciferase qHTS assay (AID 1645841; active = well fitted curve in the direction sought with a large enough effect in the repeat runs; an effect the other way counts as inactive or inconclusive; note: nearly all actives have a fitted effect of over 45% in size)
Outline: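 Luminescent CYP3A4 activity readout: compounds plus enzyme-substrate mix 10 min at room temperature, reaction started with NADPH regenerating system for 1 h, stopped with detection reagent, read after 20 min. Ketoconazole served as control.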

Chain of Cytochrome P450 2C9 (Homo sapiens) (P11712 whole entry, looked up): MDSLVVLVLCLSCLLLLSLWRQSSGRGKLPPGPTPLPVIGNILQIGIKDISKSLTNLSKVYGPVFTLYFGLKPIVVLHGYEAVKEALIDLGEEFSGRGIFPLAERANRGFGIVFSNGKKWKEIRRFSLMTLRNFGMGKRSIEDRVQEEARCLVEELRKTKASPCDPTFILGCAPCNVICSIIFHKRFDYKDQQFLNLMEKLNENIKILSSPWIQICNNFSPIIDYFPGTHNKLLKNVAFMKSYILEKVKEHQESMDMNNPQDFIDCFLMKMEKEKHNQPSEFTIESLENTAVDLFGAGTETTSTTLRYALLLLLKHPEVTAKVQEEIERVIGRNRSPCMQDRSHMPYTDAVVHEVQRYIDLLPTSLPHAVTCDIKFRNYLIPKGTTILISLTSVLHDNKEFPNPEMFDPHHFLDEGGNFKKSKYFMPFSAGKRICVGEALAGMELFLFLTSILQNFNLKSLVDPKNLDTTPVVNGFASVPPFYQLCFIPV
Chain of Cytochrome P450 2D6 (Homo sapiens) (P10635 whole entry, looked up): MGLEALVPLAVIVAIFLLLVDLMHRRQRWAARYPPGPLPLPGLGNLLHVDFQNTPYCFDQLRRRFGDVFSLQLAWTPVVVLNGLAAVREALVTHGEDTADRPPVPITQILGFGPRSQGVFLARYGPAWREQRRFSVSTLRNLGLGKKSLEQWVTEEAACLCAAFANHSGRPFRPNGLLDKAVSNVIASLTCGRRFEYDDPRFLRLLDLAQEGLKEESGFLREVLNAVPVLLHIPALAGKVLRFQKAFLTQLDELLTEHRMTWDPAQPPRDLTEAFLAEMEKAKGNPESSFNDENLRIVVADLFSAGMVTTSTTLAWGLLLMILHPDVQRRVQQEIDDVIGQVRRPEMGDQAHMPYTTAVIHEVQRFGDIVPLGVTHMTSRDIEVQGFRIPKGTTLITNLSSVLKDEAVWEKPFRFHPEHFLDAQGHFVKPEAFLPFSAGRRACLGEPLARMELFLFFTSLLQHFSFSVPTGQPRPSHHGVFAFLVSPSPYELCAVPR
Chain of Calcium and integrin-binding protein 1 (Homo sapiens) (Q99828 whole entry, looked up): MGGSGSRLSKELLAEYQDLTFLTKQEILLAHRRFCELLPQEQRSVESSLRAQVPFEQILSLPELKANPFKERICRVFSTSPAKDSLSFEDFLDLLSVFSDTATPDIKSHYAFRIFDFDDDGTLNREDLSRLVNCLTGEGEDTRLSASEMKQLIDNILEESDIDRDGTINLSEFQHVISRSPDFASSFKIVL
Chain of Cytochrome P450 3A4 (Homo sapiens) (P08684 whole entry, looked up): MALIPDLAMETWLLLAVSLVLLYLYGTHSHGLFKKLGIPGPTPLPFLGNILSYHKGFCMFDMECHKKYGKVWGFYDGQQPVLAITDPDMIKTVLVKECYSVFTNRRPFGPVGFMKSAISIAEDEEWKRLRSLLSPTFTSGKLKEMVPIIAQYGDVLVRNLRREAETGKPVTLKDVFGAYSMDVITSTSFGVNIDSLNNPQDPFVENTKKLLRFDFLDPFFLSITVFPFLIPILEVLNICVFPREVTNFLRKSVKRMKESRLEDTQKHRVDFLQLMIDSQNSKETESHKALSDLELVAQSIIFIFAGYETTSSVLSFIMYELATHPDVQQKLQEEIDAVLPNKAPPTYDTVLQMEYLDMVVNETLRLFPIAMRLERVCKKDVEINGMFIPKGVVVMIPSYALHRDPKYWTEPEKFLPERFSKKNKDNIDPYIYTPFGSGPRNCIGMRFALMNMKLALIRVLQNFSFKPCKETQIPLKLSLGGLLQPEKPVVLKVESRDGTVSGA

SMILES | outcome [1] | Potency [2] | Potency [3] | Potency [4] | Potency [5] | Potency [6] | Potency [7] | Potency [8] | Potency [9]
CC(C)OP(=O)(CP(=O)(OC(C)C)OC(C)C)OC(C)C | inactive | inactive | inactive | inactive | inactive | inactive | – | – | –
CCCCCCCCCCCCCCCCCCNC(=O)OC1CCN(C(=O)OC[C@H](COC(=O)N(Cc2cccc[n+]2CC)C(=O)c2ccccc2OC)OC)CC1 | inactive | inactive | inactive | 17.4 µM (active) | 2.66 µM (active) | 2.66 µM (active) | – | – | –
O=C(Nc1ccc(Cl)cc1)Nc1ccc(Cl)c(Cl)c1 | inactive | inactive | inactive | inactive | 6.68 µM (active) | 6.68 µM (active) | 4.36 µM (active) | – | –
CCCCNc1ccc(C(=O)OCCN(CC)CC)cc1 | inactive | inactive | inactive | – | inactive | – | inactive | – | –
CC(C)(C)c1nnc(NS(=O)(=O)c2ccccc2)s1 | inactive | inactive | inactive | – | inactive | inactive | – | – | –
O=C(CCCl)NCCc1ccccc1 | inactive | inactive | inactive | inactive | inactive | inactive | inactive | – | –
O=C(Nc1ccc(Cl)cc1)Nc1ccc(Cl)c(C(F)(F)F)c1 | inactive | inactive | inactive | 13.8 µM (active) | 4.22 µM (active) | 2.99 µM (active) | 11 µM (active) | – | –
CC(=O)[C@H]1CC[C@H]2[C@@H]3C=CC4=CC(=O)CC[C@@]4(C)[C@@H]3CC[C@]12C | inactive | inactive | inactive | 15.5 µM (active) | 13.3 µM (active) and inactive | 23.7 µM (active) and inactive | – | – | –
CN1[C@@H]2CC[C@H]1CC(NC(=O)n1c(=O)[nH]c3ccccc31)C2 (some centres undefined) | inactive | inactive | inactive | 1.55 µM (active) | inactive | inactive | inactive | – | –
COCCc1ccccn1 | inactive | inactive | inactive | inactive | inactive | inactive | inactive | – | –
C[C@]12CCC(=O)C=C1CC[C@@H]1[C@@H]2[C@@H](O)C[C@@]2(C)[C@H]1CC[C@]2(O)C(=O)COC(=O)CCC(=O)O | inactive | inactive | inactive | inactive | – | 1.88 µM (active) | inactive | – | –
CCCCCCCCCCCCCCCC[N+](C)(C)Cc1ccccc1 | inactive | inactive | inactive | 0.195 µM (active) | 0.75 µM (active) | 0.668 µM (active) | – | – | –
CC(C)=CCNc1ncnc2c1ncn2[C@@H]1O[C@H](CO)[C@@H](O)[C@H]1O | inactive | inactive | inactive | inactive | 1.68 µM (active) | 1.06 µM (active) | inactive | – | –
C[C@H](CN1CCCC1)C(=O)c1ccc(C(F)(F)F)cc1 | inactive | inactive | inactive | 2.19 µM (active) | 11.9 µM (active) | 6.68 µM (active) | inactive | – | –
COc1ccccc1OCC1CNC(=O)O1 (centres undefined) | inactive | inactive | inactive | inactive | inactive | inactive | inactive | – | –
CCC1=C[C@@H]2CN(C1)Cc1c([nH]c3ccccc13)[C@@](C(=O)OC)(c1cc3c(cc1OC)N(C)[C@H]1[C@@](O)(C(=O)OC)[C@H](OC(C)=O)[C@]4(CC)C=CCN5CC[C@]31[C@@H]54)C2 | inactive | inactive | inactive | – | 2.1 nM (active) and 162 nM (active) | 2.1 nM (active) and 162 nM (active) | – | – | –
CCCc1ccc(OCC(=O)N2CCN(C(=O)COc3ccc(CCC)cc3OC)CC2)c(OC)c1 | inactive | inactive | inactive | inactive | inactive | inactive | – | – | –
CCOC(=O)c1ccc(NC(=O)CN2CCCCC2)cc1 | inactive | inactive | inactive | – | inactive | inactive | inactive | – | –
CN1Cc2cc(C(=O)N3CCC(C4CCNCC4)CC3)ccc2N[C@@H](CC(=O)O)C1=O | inactive | inactive | inactive | inactive | inactive | inactive | inactive | – | –
CCCCCOc1ccc(C2SC(=O)NC2=O)cc1OCC (centres undefined) | inactive | inactive | inactive | inactive | – | inactive | 7.76 µM (active) | – | –
COc1ccc(OC(=O)N(CC(=O)O)Cc2ccc(OCCc3nc(-c4ccccc4)oc3C)cc2)cc1 | inactive | inactive | inactive | – | – | – | 17.4 µM (active) | – | –
CCOC(=O)C(=O)CCCCCCl | inactive | inactive | inactive | – | inactive | inactive | 24.2 µM (active) | – | –
COc1ccc2c(c1)CCCC2=O | inactive | inactive | inactive | inactive | inactive | inactive | inactive | – | –
O=C1CC2(CCCC2)CC(=O)N1CCNCC1COc2ccccc2O1 (centres undefined) | inactive | inactive | inactive | 0.49 µM (active) | inactive | inactive | inactive | – | –
CCOC(=O)[C@H](CCc1ccccc1)N[C@@H](C)C(=O)N(CC(=O)O)C1Cc2ccccc2C1 | inactive | inactive | – | – | – | – | – | inactive | –
N#CC1(c2ccc(F)cc2)CCC(=O)CC1 | inactive | inactive | – | inactive | inactive | inactive | inactive | inactive | –
CCOC(=O)c1ccc(OCCN2C[C@H](O)[C@@H](O)[C@H](O)[C@H]2CO)cc1 | inactive | inactive | – | inactive | inactive | inactive | inactive | inactive | inactive
CN(C)[C@@H]1C(=O)C(C(N)=O)=C(O)[C@@]2(O)C(=O)C3=C(O)c4c(O)cccc4C[C@H]3C[C@@H]12 | inactive | inactive | – | inactive | – | – | inactive | inactive | inactive
